Reference: PubChem BioAssay (NCI)
Several values for one entry are separate records, joined by “and”; a condition that tells them apart may be missing. Equal values may be shown once. About 83,000 compounds went through this panel and 20% of them were active in at least one assay; those are over-represented in the sample as a whole.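 For each line, cells grew in 96-well plates with the test compound present at a single concentration for 48 hours.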 Activity calls are given as the source filed them. The calls were made as follows: active = growth percent below 10; inactive = the rest.

system: MDA-MB-468 breast; test: NCI-60 one-dose screen, 48 h (100 = growth as untreated, 0 = no growth, -100 = all killed); conditions: 10 µM unless noted

| Structure (SMILES) | growth |
| --- | --- |
| FC(F)(F)c1cc(NC2=NCCN=C(Nc3cc(C(F)(F)F)cc(C(F)(F)F)c3)SS2)cc(C(F)(F)F)c1 | 23.6% (inactive) |
| CN1CCN(c2ccc(C(=O)Nc3n[nH]c4ccc(Cc5cc(F)cc(F)c5)cc34)c(NC3CCOCC3)c2)CC1 | -72.3% (active) |
| Cc1csc(/N=C(N)/N=C(\N)c2cccc(C#N)c2)n1 | 101% (inactive) |
| CC(C)(C)Nc1nc2c(OCCc3ccccc3)cccn2c1-c1ccc(Cl)cc1 | -22.4% (active) |
| Fc1ccccc1/C=C(/C1=NCCN1)n1cnc2ccccc21 | 98.1% (inactive) |
| CCCCn1c(C)nc2ccc(Nc3nc(Cl)nc4nc[nH]c34)cc21 | 34.6% (inactive) |
| CN=C(N)N/N=C(\c1ccccc1)c1ccc(Br)cc1 | 1.8% (active) |
| N#CC(C#N)=C1NC(c2ccccc2)=C(c2ccccc2)C(c2ccccc2Cl)=C1C#N | 129% (inactive) |
| O=[N+]([O-])C1=C(c2ccccc2)SC=C(c2ccccc2)S1 | 72.7% (inactive) |
| C=CCNCCN1C(=O)c2ccc3c4c(ccc(c24)C1=O)C(=O)N(CCNCC=C)C3=O | -89.1% (active) |
| O=c1[nH]c(Sc2sc3ccc(Cl)cc3c2CBr)nc(=S)[nH]1 | 19.1% (inactive) |
| CN1C(=O)N(C)C2C1NN=c1s/c(=C\c3ccsc3)c(=O)n12 (stereo not given) | 34.3% (inactive) |
| O=C(CSc1nnc2sc(Nc3cccc(Cl)c3)nn12)c1ccc(F)cc1 | 89.5% (inactive) |
| COC(=O)/C=C1/SC(=Nc2ccc([N+](=O)[O-])cc2)N(CCc2c[nH]c3ccc(O)cc23)C1=O | 56.8% (inactive) |
| Nc1cccc(NC(=O)C(=O)Nc2cccc(N)c2)c1 | 117% (inactive) |
| COc1ccc(-c2c(-c3ccc(OC)c(O)c3)cnc3ncnn23)cc1 | 109% (inactive) |
| COc1ccc(Nc2ncccc2NC(=O)c2cn(Cc3cccc(Oc4ccccc4)c3)nn2)cc1OC | 55.6% (inactive) |
| CC(C)C[C@H](NC(=O)Cn1cccc(CNC(=O)c2ccccc2)c1=O)B(O)O | -19.5% (active) |
| CCOC(=O)C1C(C(=O)OCC)C2C(=O)C3C(C(=O)OCC)C(C(=O)OCC)C3C(=O)C12 (stereo not given) | 98.5% (inactive) |
| O=S(=O)(NCCCNc1nccc(-c2c(-c3cccc(F)c3)nc3sccn23)n1)c1cccc(F)c1 | 33% (inactive) |

| Structure (SMILES) | growth |
| --- | --- |
| COc1cc(/C=C2\C(=O)Nc3cc(Cl)ccc32)ccc1OCc1ccc(F)cc1 | 93% (inactive) |
| C=CCn1c2ccccc2c2c3c(c4c5ccccc5n(CC=C)c4c21)C(=O)N(O)C3=O | 24% (inactive) |
| N#Cc1cnc2ccc(-c3cnc(N)nc3)cc2c1N1CCc2cc(F)c(Cl)cc21 | -38.1% (active) |
| NS(=O)(=O)c1ccc(CCN2C(=O)C3C(C2=O)C2(Cl)C(Cl)=C(Cl)C3(Cl)C2(Cl)Cl)cc1 (stereo not given) | 109% (inactive) |
| Cc1ccc(C(=O)/C(=C\c2ccc([N+](=O)[O-])cc2)S(=O)Cc2ccc(F)cc2)cc1 (stereo not given) | -10.3% (active) |
| COc1cccc2c1C(=O)c1c(O)c3c(c(O)c1C2=O)C[C@](O)(C(=O)CO)C[C@H]3O[C@@H]1C[C@@H](NC(=O)CCCCCN(C)C2(c3ccc(F)cc3)CC3CCC2C3)[C@H](O)[C@@H](C)O1 (stereo not given in full) | 4.63% (active) |
| Oc1c(CN2CCC(N3CCCCC3)CC2)cc(Cc2cc(CN3CCC(N4CCCCC4)CC3)c(O)c3ncccc23)c2cccnc12 | -39.2% (active) |
| Cc1cc(N)c2ccccc2[n+]1CCCCCCCCCC[n+]1c(C)cc(N)c2ccccc21 | -55.7% (active) |
| O=C(NCCc1ccccc1)C1CCC(=O)N1Cc1ccc(Br)cc1 (stereo not given) | 108% (inactive) |
| Cc1nc2c(=O)[nH]c(=S)[nH]c2[nH]c1=O | 107% (inactive) and 111% (inactive) |
| Nc1ccccc1SC(CC(=O)c1ccccc1)c1cccc([N+](=O)[O-])c1 (stereo not given) | 85.9% (inactive) and 77.9% (inactive) |
| COc1cc(-c2nn(-c3ccc(NC(=O)Nc4ccc(Cl)c(Cl)c4)cc3)cc2-c2ccncc2)ccc1Cl | 30.4% (inactive) |
| CCOC(=O)NCCCC(=O)NCCc1ccccc1 | 105% (inactive) |
| CCCCCCCCOc1ccc(/C=N/Nc2cc(C)nc3ccc(Br)cc23)cc1 | 90% (inactive) |
| CCOC(=O)C(=O)Cc1cccnn1 | 102% (inactive) |
| CCc1nc2cc(/C=C/C(=O)NO)ccc2c(=O)n1CCc1ccc(OC)cc1 | 14.1% (inactive) |
| COc1cc(-c2nc(-c3nc4ccccc4[nH]3)cc3c2[nH]c2ccccc23)cc(OC)c1OC | 42.1% (inactive) |
| COc1ccc(-c2cc(/C=C/C(=O)c3ccc(N)cc3)[nH]n2)cc1 | 4.1% (active) |
| COC(=O)CCCCN=Cc1c(O)c(O)c(C(C)C)c2cc(C)c(-c3c(C)cc4c(C(C)C)c(O)c(O)c(C=NCCCCC(=O)OC)c4c3O)c(O)c12 | 18.6% (inactive) |
| CCN(CC)c1ccc(/C=N/NC(=O)Cc2ccc(Nc3ccnc(C(F)(F)F)c3)cc2)c(O)c1 | 26.1% (inactive) |
